Our source for the inhibition values is PubChem BioAssay.

The source made the active and inactive calls. The rule behind the calls is not given here.

The term inhibition denotes the percentage by which the read-out fell short of the control.

The target of this experiment is Pantothenate synthetase (Mycobacterium tuberculosis (strain ATCC 25618 / H37Rv)) (UniProt P9WIL5). As to the kind of experiment: Recombinant Mtb pantothenate synthetase (PanC) inhibitors, coupled enzyme, confirmatory (AID 375).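 Note: 0% = full reaction with vehicle and 100% = no enzyme background.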 The following applies: coupled enzyme assay; at 10 µM, hits give high values.
Pantothenate synthetase (Mycobacterium tuberculosis (strain ATCC 25618 / H37Rv)), sequence (P9WIL5 whole entry, looked up): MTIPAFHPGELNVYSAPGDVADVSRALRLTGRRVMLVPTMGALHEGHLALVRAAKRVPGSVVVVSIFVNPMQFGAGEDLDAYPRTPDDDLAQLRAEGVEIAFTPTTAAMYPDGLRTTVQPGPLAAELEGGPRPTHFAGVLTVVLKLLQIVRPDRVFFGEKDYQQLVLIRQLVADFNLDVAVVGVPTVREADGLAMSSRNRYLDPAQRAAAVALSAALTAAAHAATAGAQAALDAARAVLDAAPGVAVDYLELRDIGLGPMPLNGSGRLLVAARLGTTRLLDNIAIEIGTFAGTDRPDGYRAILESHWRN
`CCOC(=O)N1CCN(C(=O)C(NS(=O)(=O)c2cccc3nsnc23)c2ccccc2)CC1` (centres undefined): the inhibition is 0% (inactive).

As for `O=C1OCc2cc(NC(=O)C3CCCO3)ccc21` (centres undefined), the inhibition is 5% (inactive).

With `COc1cc2c(cc1OC)C(c1ccccc1O)N(C1CC(=O)N(c3ccccc3)C1=O)CC2` (centres undefined), the inhibition is 0% (inactive).

As to `C[C@]12C=CC(=O)C=C1CC[C@@H]1[C@@H]2[C@@H](O)C[C@@]2(C)[C@H]1CC[C@]2(O)C(=O)COC(=O)CCC(=O)O`, the inhibition was 0% (inactive). As for `Cc1cc(C)c2[nH]c(=O)c(C(c3nnnn3Cc3ccc4c(c3)OCO4)N3CCC(C)CC3)cc2c1` (centres undefined), the inhibition is 0% (inactive). Take `COc1ccc(N(CC(=O)N2c3ccccc3CC2C)S(=O)(=O)c2c(C)noc2C)cc1` (centres undefined): the inhibition was 7% (inactive).

Regarding `Cn1cnnc1SCC(=O)Nc1sc2c(c1C#N)CCCCC2`, the inhibition is 1% (inactive). For the compound `N#CCCNCC1(c2ccccc2)CCCC1`, the inhibition was 7% (inactive). Regarding `CCCOc1ccc(C2c3c(oc4ccccc4c3=O)C(=O)N2CCCN2CCOCC2)cc1` (centres undefined), the inhibition is 4% (inactive). The result for `COc1ccc(C)cc1-n1nnnc1SC/C(O)=C(\C#N)c1nc2ccccc2[nH]1` reads 4% (inactive); that for `Cc1cc(C)n(CCc2nc(-c3cccs3)cs2)n1`, 2% (inactive). Turning to `COc1cc(Cl)c(C)cc1NC(=O)COC(=O)c1cnc(C)cn1`, the inhibition is 0% (inactive). In the case of `c1ccc(Cc2nnc3n2CCCCC3)cc1`, the inhibition is 6% (inactive). The result for `O=C(NCC(F)(F)F)Nc1cccnc1` reads 7% (inactive).

Turning to `O=C(Nc1ccccc1)N(CCN1CCOCC1)Cc1ccccc1F`, the inhibition is 0% (inactive). The result for `O=C(NCc1ccco1)C1CCN(c2ccc(N3CCOCC3)nn2)CC1` reads 0% (inactive); that for `Cc1ccc(Cn2ncc3c(NCCCN4CCOCC4)ncnc32)cc1`, 8% (inactive). On to `COc1ccc(C)cc1S(=O)(=O)Nc1cccnc1`, for which the inhibition is 0% (inactive). Consider `NC(=O)COC(=O)c1ccc(S(=O)(=O)N2CCCCCC2)cc1`, for which the inhibition is 0% (inactive). Under `Cc1nc(SC2C=CS(=O)(=O)C2)n[nH]1` (centres undefined) stands 5% (inactive); under `CC1(C)Cc2noc(N)c2C(C)(C)N1O`, 0% (inactive); under `COc1ccc(-c2noc(CSc3nc(N)c(-c4ccccc4)c(=O)[nH]3)n2)cc1OC`, 9% (inactive). Regarding `Cc1oc(-c2ccccc2F)nc1CS(=O)(=O)CC(=O)N1CCCCCC1`, the inhibition was 1% (inactive).

Regarding `CCc1nnc(NC(=O)c2ccc(S(=O)(=O)N(CC(C)C)CC(C)C)cc2)o1`, the inhibition was 0% (inactive). Regarding `Cc1ccc(CSC2=NCCN2C(=O)C2CC2)cc1`, the inhibition is 2% (inactive). The result for `Cc1cc(C)c(C(=O)CSc2nnc(-c3ccccc3Br)o2)cc1C` reads 2% (inactive); that for `CCOc1cc2[nH]c(=O)n(CCCCC(=O)NCc3ccco3)c(=O)c2cc1OCC`, 6% (inactive). The result for `O=C(CSc1ncnc2c1oc1ccccc12)NCc1ccco1` reads 6% (inactive); that for `CCOC(=O)c1cc2c(=O)n3cccc(C)c3nc2n(CCOC)c1=NC(=O)c1ccncc1`, 0% (inactive); that for `O=C(C1CC2CCC1C2)N1CCN(Cc2ccc3c(c2)OCO3)CC1` (centres undefined), 8% (inactive). Under `O=C(c1csc2ccccc12)n1cccn1` stands 0% (inactive); under `CN(C)c1ccc(C=NCC2(O)CCOC(C)(C)C2)cc1` (centres undefined), 3% (inactive). Take `CC(=O)N1C(=O)c2cccc3cccc(c23)C(=O)N1C(C)=O`: the inhibition is 0% (inactive). The result for `COc1ccc(C)cc1-n1nnnc1SCC(=O)NC(=O)NCc1ccco1` reads 11% (inactive); that for `CCOc1ccccc1C(=O)NCC(=O)OCC(=O)N1C(C)CCCC1C` (centres undefined), 7% (inactive). Consider `CCOc1ccc(-c2noc(-c3ccncc3)n2)cc1OCC`, for which the inhibition is 4% (inactive).

`Cc1cc(C(=O)Nc2c(F)cc(F)cc2Br)no1`: the inhibition was 0% (inactive). Under `O=C(Nc1ccc(SC(F)F)cc1)c1ccc2nccnc2c1` stands 0% (inactive). Under `CCN(CC)S(=O)(=O)c1ccc2[nH]cc(C(=O)NCCC3=CCCCC3)c(=O)c2c1` stands 0% (inactive).
